Outcome and AC50 data for six compounds are collected here from PubChem BioAssay (EPA / NIEHS).

Test [1] deals with Paired box protein Pax-6 (Homo sapiens) (UniProt P26367). The test is described as follows: ATG_Pax6_CIS: Attagene CIS-FACTORIAL HepG2 Assay for human Paired Box 6 (PAX6) (AID 2282956). The note with it: HepG2 CIS-FACTORIAL PAX6 reporter transcription, RNA readout; actives raise or lower the signal. In short, it runs like this:
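Values derive from bidirectional curve fitting of reporter mRNA signal relative to DMSO. HepG2 cells bearing transfected cis-regulated MRTUs were exposed for 24 h; transcripts were read by RT-PCR and capillary electrophoresis.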

Test [2] can be described thus: ATG_PXRE_CIS: Attagene CIS-FACTORIAL HepG2 Assay for human Pregnane X Receptor Element (PXRE) (AID 2282957). The note with it: HepG2 Attagene CIS-FACTORIAL PXRE reporter, mRNA; actives raise or lower the signal. In short, it runs like this: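 Using HepG2 transfected with multiple reporter transcription units, endogenous factor-driven transcription was scored as reporter mRNA after 24 h exposure.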

Test [3] can be described thus: ATG_PPRE_CIS: Attagene CIS-FACTORIAL HepG2 Assay for human Peroxisome Proliferator-activated Response Element (PPRE) (AID 2282958). The following applies: HepG2 PPRE cis-element reporter, Attagene transcription factor profiling; actives raise or lower the signal. An outline of the steps:
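PPRE activity in HepG2: transient cis-reporter transfection, 24 h compound incubation, reporter mRNA by RT-PCR and CE fluorescence; gain/loss fitted against DMSO.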

Test [4] is described as follows: ATG_RORE_CIS: Attagene CIS-FACTORIAL HepG2 Assay for human RAR-related Orphan Receptor Element (RORE) (AID 2282959). The following applies: HepG2 Attagene cis-factorial RORE reporter, mRNA; actives raise or lower the signal. An outline of the steps:
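A 24-hour exposure of transfected HepG2 hepatoma cells precedes RNA isolation and reporter RT-PCR. Labeled products are digested with HpaI and resolved by capillary electrophoresis, with gain or loss of signal scored relative to DMSO.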

Test [5] has as its target Transcription factor Sp1 (Homo sapiens) (UniProt P08047). The test is described as follows: ATG_Sp1_CIS: Attagene CIS-FACTORIAL HepG2 Assay for human Specificity Protein 1 (Sp1) (AID 2282961). The note with it: HepG2 Sp1 cis-reporter transcription, actives raise or lower the signal. In short, it runs like this:
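Liver-derived HepG2 cells, cis-element reporter library, 24 h treatment; RNA isolated, cDNA amplified with reporter-specific primers, FAM-labeled fragments sized on capillary analyzer. DMSO baseline, bidirectional curve fit.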

A short description of test [6]: ATG_SREBP_CIS: Attagene CIS-FACTORIAL HepG2 Assay for human Sterol Regulatory Element Binding (SREBP) (AID 2282962). The note with it: HepG2 Attagene cis-factorial SREBP reporter, mRNA; actives raise or lower the signal. In short, it runs like this: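 Values derive from bidirectional curve fitting with DMSO as baseline. The underlying measurement is reporter mRNA from cis-element-regulated units in transiently transfected HepG2, quantified by RT-PCR and capillary electrophoresis after 24 h exposure.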

In test [7] the target is Signal transducer and activator of transcription 3 (Homo sapiens) (UniProt P40763). The test is described as follows: ATG_STAT3_CIS: Attagene CIS-FACTORIAL HepG2 Assay for human Signal Transducer and Activator of Transcription 3 (STAT3) (AID 2282963). The note with it: HepG2, Attagene cis-factorial STAT3 reporter transcription; actives raise or lower the signal. An outline of the steps: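 Cis-factorial format: endogenous transcription factors in HepG2 drive transfected reporter units. After 24 h treatment, reporter RNA was reverse-transcribed, amplified, FAM-labelled and HpaI-digested before CE analysis; activity scored in both directions against DMSO.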

Test [8] is described as follows: ATG_TA_CIS: Attagene CIS-FACTORIAL HepG2 Assay for human TA Basal Promoter (AID 2282964). The note with it: HepG2 Attagene CIS-factorial TA basal promoter reporter; actives raise or lower the signal. An outline of the steps:
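Background internal-marker endpoint from a 52-component HepG2 cis-reporter panel. Cells treated 24 h; reporter transcripts quantified via RT-PCR and CE fluorescence against DMSO baseline.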

Test [9] can be described thus: ATG_TCF_b_cat_CIS: Attagene CIS-FACTORIAL HepG2 Assay for human T-Cell-Factor with beta-catenin (TCF/b-cat) (AID 2282965). The following applies: HepG2 TCF/beta-catenin cis-reporter transcription, actives raise or lower the signal. In short, it runs like this: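 Endogenous transcription factor activity is captured through cis-promoter reporter constructs transiently introduced into human HepG2 liver cells. Induced reporter mRNA is measured after 24 h and fitted bidirectionally relative to DMSO.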

Test [10] in a line: ATG_TGFb_CIS: Attagene CIS-FACTORIAL HepG2 Assay for human Transforming Growth Factor (TGF) (AID 2282967). The note with it: HepG2 Attagene CIS TGFb reporter, mRNA transcription; actives raise or lower the signal. An outline of the steps:
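Liver HepG2 line, cis-factorial reporter panel, 24 h dosing. Quantitation: RT-PCR products labeled with 6-FAM, cut with HpaI, resolved by capillary electrophoresis; DMSO-referenced bidirectional analysis.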

Test [11] can be described thus: ATG_VDRE_CIS: Attagene CIS-FACTORIAL HepG2 Assay for human Vitamin D Receptor Element (VDRE) (AID 2282968). The following applies: HepG2 VDRE cis-reporter transcription, actives raise or lower the signal. An outline of the steps:
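Measures endogenous factor activity through cis-element-driven reporter transcripts in transiently transfected HepG2. Cells are treated 24 h; reporter mRNA is quantified by RT-PCR and capillary electrophoresis; fitting is bidirectional.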

Test [12] addresses X-box-binding protein 1 (Homo sapiens) (UniProt P17861). The test is described as follows: ATG_Xbp1_CIS: Attagene CIS-FACTORIAL HepG2 Assay for human X-box Binding Protein 1 (XBP1) (AID 2282972). The following applies: HepG2 XBP1 cis-element reporter, Attagene multiplex; actives raise or lower the signal. In short, it runs like this:
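Human hepatoma HepG2, cis-element reporter system, 24 h treatment; mRNA quantified by RT-PCR/CE fluorescence; fit relative to DMSO.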

Test [13] can be described thus: ATG_M_19_TRANS: Attagene TRANS-FACTORIAL HepG2 Assay for M19 Transcription Factor (Internal Marker) (AID 2282974; active = hit-call score of the fitted dose curve at least 0.9, where 1 is the maximum). The note with it: HepG2 Attagene TRANS-FACTORIAL M19 internal marker reporter. An outline of the steps: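 Transfected HepG2 (GAL4-UAS MRTUs), 24 h compound, TriZol RNA, DNase-treated RT, reporter PCR, FAM label, HpaI digest, CE fluorescence; gain vs DMSO.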

Test [14] can be described thus: ATG_Sox_CIS: Attagene CIS-FACTORIAL HepG2 Assay for human SRY-box transcription factor (SOX) (AID 2282960). The note with it: HepG2 Attagene cis-factorial SOX reporter, mRNA; actives raise or lower the signal. In short, it runs like this:
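HepG2, cis reporter units, 24 h exposure. Reporter mRNA: RT-PCR → FAM labelling → HpaI → CE fluorescence. Bidirectional fit vs DMSO.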

Test [15] is described as follows: ATG_TAL_CIS: Attagene CIS-FACTORIAL HepG2 Assay for human TAL Basal Promoter (AID 2282966).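 Also: background control endpoint measuring basal TAL promoter reporter mRNA not a specific factor.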 The note with it: HepG2 Attagene cis-factorial TAL promoter reporter; actives raise or lower the signal. An outline of the steps:
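After 24 hours of chemical exposure, transfected HepG2 cells yielded RNA that was converted to 6-FAM-labelled, HpaI-digested reporter fragments for capillary electrophoresis. Values derive from bidirectional fitting against DMSO controls.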

Test [16] has as its target Nuclear receptor subfamily 1 group I member 3 (Homo sapiens) (UniProt Q14994). The test is described as follows: ATG_CAR_TRANS: Attagene TRANS-FACTORIAL HepG2 Assay for human Constitutive Androstane Receptor (CAR) (AID 2282969; active = hit-call score of the fitted dose curve at least 0.9, where 1 is the maximum;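 also: activators raise reporter mRNA above DMSO so AC50 marks induction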). The note with it: HepG2 Attagene TRANS-FACTORIAL CAR reporter. In short, it runs like this:
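Signal is reporter mRNA induction relative to DMSO, measured 24 h after dosing by RT-PCR with fluorescent primer extension and capillary electrophoresis. Human HepG2 liver cells carried transiently transfected chimeric NR-Gal4/GAL4-UAS reporter constructs.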

Test [17] has as its target Estrogen receptor (Homo sapiens) (UniProt P03372). The test is described as follows: ATG_ERa_TRANS: Attagene TRANS-FACTORIAL HepG2 Assay for human Estrogen Receptor alpha (ERa) (AID 2282970; active = hit-call score of the fitted dose curve at least 0.9, where 1 is the maximum). The following applies: HepG2 Attagene TRANS ERa GAL4 reporter, mRNA. An outline of the steps:
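Liver-derived HepG2 cells expressing chimeric nuclear receptor-Gal4 proteins from transient transfection were exposed for 24 hours. Gain of reporter mRNA signal versus DMSO, read by capillary electrophoresis of FAM-labelled PCR products, was recorded.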

The nature of test [18]: ATG_GAL4_TRANS: Attagene TRANS-FACTORIAL HepG2 Assay for GAL4 (Internal Marker) (AID 2282976; active = hit-call score of the fitted dose curve at least 0.9, where 1 is the maximum). The note with it: HepG2 Attagene TRANS GAL4 internal marker reporter. In short, it runs like this: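 First, HepG2 cells were transfected with reporter units under GAL4-UAS control. Next, they were treated with chemical for 24 h. Finally, RNA was reverse-transcribed, PCR-amplified, FAM-labelled and resolved by capillary electrophoresis, with induction scored against DMSO.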

Test [19] addresses Estrogen-related receptor gamma (Homo sapiens) (UniProt P62508). The test is described as follows: ATG_ERRg_TRANS: Attagene TRANS-FACTORIAL HepG2 Assay for human Estrogen-Related Receptor gamma (ERRg) (AID 2282977; active = hit-call score of the fitted dose curve at least 0.9, where 1 is the maximum;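 also: hits increase reporter signal over DMSO so potencies reflect activators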). The following applies: HepG2 Attagene TRANS reporter, ERRg transactivation. An outline of the steps:
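Readout: fluorescent reporter-mRNA fragments resolved by capillary electrophoresis after RT-PCR and HpaI cut. Cells: transiently transfected HepG2 carrying GAL4-UAS reporters driven by exogenous NR-Gal4 chimeras, dosed 24 h. Activity fitted upward relative to DMSO baseline.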

Molecules are shown by their SMILES. Inconclusive results are not listed. Activity calls are given as the source filed them. The calls were made as follows, unless noted: active = hit-call score of the fitted dose curve at least 0.9, where 1 is the maximum; inactive = score below 0.9.

Paired box protein Pax-6 (Homo sapiens), sequence (P26367 whole entry, looked up): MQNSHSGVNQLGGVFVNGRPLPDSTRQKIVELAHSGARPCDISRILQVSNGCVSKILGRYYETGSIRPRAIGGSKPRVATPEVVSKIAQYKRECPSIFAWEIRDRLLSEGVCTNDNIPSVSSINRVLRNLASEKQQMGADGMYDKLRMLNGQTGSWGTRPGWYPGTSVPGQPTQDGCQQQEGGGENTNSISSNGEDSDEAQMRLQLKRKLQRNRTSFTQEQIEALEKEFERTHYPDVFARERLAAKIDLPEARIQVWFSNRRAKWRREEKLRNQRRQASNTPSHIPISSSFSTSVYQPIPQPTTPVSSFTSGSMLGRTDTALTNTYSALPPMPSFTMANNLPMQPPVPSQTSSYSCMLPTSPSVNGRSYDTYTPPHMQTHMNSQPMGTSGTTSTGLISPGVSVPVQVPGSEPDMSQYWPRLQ
Signal transducer and activator of transcription 3 (Homo sapiens), sequence (P40763 whole entry, looked up): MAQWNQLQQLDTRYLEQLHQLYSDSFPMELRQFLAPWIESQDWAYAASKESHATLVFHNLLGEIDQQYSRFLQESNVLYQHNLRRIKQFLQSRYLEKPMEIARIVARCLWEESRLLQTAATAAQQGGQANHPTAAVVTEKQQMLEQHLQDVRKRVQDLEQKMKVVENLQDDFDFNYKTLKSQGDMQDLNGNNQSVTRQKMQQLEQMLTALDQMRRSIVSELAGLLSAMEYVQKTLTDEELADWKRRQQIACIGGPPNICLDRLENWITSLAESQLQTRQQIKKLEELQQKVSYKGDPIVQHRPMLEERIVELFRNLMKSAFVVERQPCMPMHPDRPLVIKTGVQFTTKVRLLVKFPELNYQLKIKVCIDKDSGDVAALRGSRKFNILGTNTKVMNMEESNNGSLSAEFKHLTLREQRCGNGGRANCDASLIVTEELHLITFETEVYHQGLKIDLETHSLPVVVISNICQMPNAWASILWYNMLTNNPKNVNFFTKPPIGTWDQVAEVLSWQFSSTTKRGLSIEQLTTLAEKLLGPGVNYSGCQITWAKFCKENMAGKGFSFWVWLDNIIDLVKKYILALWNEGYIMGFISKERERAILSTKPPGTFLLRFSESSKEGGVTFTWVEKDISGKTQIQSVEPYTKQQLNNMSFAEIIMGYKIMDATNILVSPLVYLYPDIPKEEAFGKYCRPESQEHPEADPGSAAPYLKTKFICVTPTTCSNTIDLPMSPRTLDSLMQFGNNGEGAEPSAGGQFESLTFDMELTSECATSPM
Estrogen receptor (Homo sapiens), sequence (P03372 whole entry, looked up, the tested form may be a part): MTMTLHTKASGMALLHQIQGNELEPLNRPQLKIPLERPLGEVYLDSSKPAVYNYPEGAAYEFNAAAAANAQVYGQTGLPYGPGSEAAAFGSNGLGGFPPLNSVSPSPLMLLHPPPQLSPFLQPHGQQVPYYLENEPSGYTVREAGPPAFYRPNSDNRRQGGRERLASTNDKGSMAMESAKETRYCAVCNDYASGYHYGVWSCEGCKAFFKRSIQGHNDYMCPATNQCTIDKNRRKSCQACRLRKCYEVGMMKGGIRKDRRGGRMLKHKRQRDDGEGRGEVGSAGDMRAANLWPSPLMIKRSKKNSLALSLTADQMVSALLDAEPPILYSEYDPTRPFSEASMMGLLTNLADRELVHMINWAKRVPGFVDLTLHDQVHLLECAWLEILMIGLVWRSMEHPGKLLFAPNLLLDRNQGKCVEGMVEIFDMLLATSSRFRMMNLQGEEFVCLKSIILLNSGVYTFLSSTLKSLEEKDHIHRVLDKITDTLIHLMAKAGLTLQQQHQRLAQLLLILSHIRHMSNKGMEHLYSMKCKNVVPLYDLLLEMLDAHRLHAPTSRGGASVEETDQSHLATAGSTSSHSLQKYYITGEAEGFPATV
Transcription factor Sp1 (Homo sapiens), sequence (P08047 whole entry, looked up, the tested form may be a part): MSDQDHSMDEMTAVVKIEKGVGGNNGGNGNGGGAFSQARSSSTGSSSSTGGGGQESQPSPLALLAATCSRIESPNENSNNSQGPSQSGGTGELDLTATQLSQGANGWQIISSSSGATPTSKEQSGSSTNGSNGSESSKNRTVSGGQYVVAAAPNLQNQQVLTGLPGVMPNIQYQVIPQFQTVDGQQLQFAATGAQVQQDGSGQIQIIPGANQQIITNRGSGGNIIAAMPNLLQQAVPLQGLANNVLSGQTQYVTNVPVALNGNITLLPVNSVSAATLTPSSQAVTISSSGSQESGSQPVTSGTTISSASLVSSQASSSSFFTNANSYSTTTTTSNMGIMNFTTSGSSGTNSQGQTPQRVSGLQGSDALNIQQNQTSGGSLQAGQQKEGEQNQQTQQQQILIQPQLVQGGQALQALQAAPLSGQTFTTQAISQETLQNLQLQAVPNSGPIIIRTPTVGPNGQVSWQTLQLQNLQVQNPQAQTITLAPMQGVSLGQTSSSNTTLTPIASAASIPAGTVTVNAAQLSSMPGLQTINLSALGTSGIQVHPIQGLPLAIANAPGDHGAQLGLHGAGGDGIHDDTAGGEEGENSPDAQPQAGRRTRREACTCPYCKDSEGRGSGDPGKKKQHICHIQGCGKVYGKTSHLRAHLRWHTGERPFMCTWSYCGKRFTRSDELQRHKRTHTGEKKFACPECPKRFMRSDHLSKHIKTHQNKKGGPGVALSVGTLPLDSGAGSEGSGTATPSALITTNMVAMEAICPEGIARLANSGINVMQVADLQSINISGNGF
Nuclear receptor subfamily 1 group I member 3 (Homo sapiens), sequence (Q14994 whole entry, looked up, the tested form may be a part): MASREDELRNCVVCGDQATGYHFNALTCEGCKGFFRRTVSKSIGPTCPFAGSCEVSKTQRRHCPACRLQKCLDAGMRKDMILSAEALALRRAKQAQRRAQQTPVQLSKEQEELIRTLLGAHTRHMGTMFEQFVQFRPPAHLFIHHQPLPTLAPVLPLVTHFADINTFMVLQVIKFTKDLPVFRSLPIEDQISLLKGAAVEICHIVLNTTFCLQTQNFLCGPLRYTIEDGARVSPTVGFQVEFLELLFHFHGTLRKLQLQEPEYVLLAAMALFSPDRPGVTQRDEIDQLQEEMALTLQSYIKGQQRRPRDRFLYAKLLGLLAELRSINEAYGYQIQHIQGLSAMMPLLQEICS
X-box-binding protein 1 (Homo sapiens), sequence (P17861 whole entry, looked up): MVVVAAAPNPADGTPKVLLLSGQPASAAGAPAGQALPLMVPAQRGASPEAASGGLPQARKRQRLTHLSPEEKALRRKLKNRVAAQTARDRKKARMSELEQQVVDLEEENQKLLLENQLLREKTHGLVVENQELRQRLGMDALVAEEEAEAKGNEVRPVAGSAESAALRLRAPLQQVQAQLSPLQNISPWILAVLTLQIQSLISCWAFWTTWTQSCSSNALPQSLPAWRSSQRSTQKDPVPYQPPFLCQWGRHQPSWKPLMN
Estrogen-related receptor gamma (Homo sapiens), sequence (P62508 whole entry, looked up, the tested form may be a part): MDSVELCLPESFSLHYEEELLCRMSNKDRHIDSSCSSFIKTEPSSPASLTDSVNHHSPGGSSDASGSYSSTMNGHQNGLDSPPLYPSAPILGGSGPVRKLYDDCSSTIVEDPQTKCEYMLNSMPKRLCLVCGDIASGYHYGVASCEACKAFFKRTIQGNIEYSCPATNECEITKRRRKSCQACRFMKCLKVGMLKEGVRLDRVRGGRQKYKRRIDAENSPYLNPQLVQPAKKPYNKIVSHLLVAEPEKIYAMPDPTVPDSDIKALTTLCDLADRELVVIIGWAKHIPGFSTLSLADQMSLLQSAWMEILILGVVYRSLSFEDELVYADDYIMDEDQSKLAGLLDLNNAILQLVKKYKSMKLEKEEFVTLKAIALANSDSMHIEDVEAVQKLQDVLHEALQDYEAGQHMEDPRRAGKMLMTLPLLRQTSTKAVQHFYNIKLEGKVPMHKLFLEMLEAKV

Turning to `NC(=O)C1CO1` (configuration not stated), the compound was called inactive in test [1], in [2], in test [3], in test [4], in test [5] and in test [6]. For the same compound, the call in [7], in test [8], in test [9], in test [10], in test [11] and in test [12] was inactive. In addition, the result in test [13] was inactive.
Broadly, the AC50 is the midpoint of the concentration-response curve, whichever way the signal moves. On to `C(=CC=Nc1ccccc1)C=CNc1ccccc1`, for which the result in test [1], in [3], in test [4], in [14], in test [7] and in test [8] was inactive. Moreover, the compound was classed as inactive in test [9], in test [15], in [10], in test [11], in test [16] and in test [17]. The result in test [12], in test [13] and in test [18] was inactive. In test [2], the AC50 is 32.3 µM (active).
Consider `COC(=O)/C=C/C(C)=C\C=C\C(C)=C\C=C\C=C(C)\C=C\C=C(C)\C=C\C(=O)O`, for which the call in [1], in test [3], in test [4], in test [14], in test [6] and in test [7] was inactive. Also, the compound was classed as inactive in test [8], in [9], in test [10], in [11], in test [12] and in [19]. The AC50 in test [2] was 60.8 µM (active).
With `CC(C)c1ccc(C=O)cc1`, the outcome in [1], in [2], in [3], in test [4], in test [5] and in [6] was inactive. Besides, the compound was classed as inactive in test [7], in test [9], in [15], in test [10], in [11] and in [16]. The outcome in test [17] and in test [12] was inactive.
Take `NC(=O)c1ccccc1O`: the call in [1], in test [2], in test [3], in [4], in test [5] and in [7] was inactive. Besides, the compound was classed as inactive in [8], in [9], in test [15], in [10], in test [11] and in test [17]. The result in test [12], in test [13] and in test [18] was inactive.
With `CCO[Si](CCCN=C=O)(OCC)OCC`, the outcome in test [1], in test [3], in test [4], in test [5], in test [6] and in test [7] was inactive. Moreover, the compound was called inactive in test [8], in test [9], in test [15], in [10], in test [11] and in test [16]. Moreover, the call in [12], in [13] and in test [18] was inactive. Moreover, in test [2], the AC50 was 13.9 µM (active).
